From PubChem
NTR1 agonist = agonists of human neurotensin receptor NTR1; P30989; NTR1-U2OS beta-arrestin-GFP spot imaging, agonist mode; activation, % at 20 µM; 0.17% of 330,000 active;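 active = activation at or above 40% of the spot to cytoplasm intensity ratio, with at least 20 cells analyzed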;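 also: 0% = DMSO without peptide and 100% = 100 nM NTR1 peptide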
TLR9-MyD88 inh = TLR9-MyD88 interaction inhibition. Q9NR96+Q99836. CHO BLA complementation TLR9-MyD88, CCF4 FRET ratio. inhibition, % at 4.98 µM. 0.21% of 340,000 active. AID 504734;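 active = inhibition above the mean over all tested compounds plus 3 SD, cut at about 21% in these data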;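 also: 0% = DMSO only wells and 100% = clavulanate BLA inhibitor control wells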
TLR4-MyD88 BLA = TLR4-MyD88 interaction inhibition in cells | O00206+Q99836 | HeLa CL3-4 TLR4/MyD88 BLA complementation, FRET ratio | inhibition, % at 8.4 µM | 0.18% of 200,000 active | AID 861; in the data active = inhibition above about 25%;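 also: 0% = vehicle and 100% = reference inhibitor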
A1 inh = inhibitors of the anti-apoptotic protein A1, read as caspase activation; 0.066% of 330,000 active; caspase activation, % (test concentration not listed); MEF A1-2A-BIM cells, Caspase-Glo 3/7 luminescence, 3 h; percent of clofoctol response, vehicle zero;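 active = over half of replicate activation scores above 10%, or exactly half above 10 with the replicate mean above 10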
NOD2-RIPK2 inh = blocks binding of human NOD2 to RIPK2 | AID 624267 | CHO BLA complementation NOD2-RIPK2, CCF4 ratio | inhibition, % at 4.98 µM | O43353 | 0.38% of 360,000 active; in the data active = inhibition above about 21%;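 also: 0% = vehicle only and 100% = reference blocker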
Target sequence (O43353 whole entry, looked up): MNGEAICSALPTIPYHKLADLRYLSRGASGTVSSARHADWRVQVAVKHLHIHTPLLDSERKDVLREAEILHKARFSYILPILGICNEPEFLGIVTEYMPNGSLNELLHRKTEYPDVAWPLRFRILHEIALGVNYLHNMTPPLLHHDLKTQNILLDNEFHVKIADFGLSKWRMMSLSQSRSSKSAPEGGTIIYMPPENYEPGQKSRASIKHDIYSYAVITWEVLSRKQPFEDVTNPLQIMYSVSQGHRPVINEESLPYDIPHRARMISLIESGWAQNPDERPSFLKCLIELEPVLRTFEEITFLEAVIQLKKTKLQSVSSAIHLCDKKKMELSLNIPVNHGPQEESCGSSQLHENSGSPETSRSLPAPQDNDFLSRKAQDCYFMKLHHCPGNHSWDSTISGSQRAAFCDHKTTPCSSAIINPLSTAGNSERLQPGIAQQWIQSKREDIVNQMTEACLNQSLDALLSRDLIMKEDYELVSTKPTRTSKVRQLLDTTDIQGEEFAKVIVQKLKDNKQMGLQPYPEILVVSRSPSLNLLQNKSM
B2AR ag = human beta-2 adrenergic receptor agonism by FAP. AID 504454. 0.43% of 340,000 active. Am2.2-beta2AR cells, FAP receptor internalization, flow cytometry. response, % (test concentration not listed). P07550;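 active = response above a set limit, near 3 SD of response in nonfluorescent compounds, cut at about 42% in these data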
Beta2AR ag CP1 = activates human beta-2 adrenergic receptor; percent response (surface receptor), % at 10 µM; 25% of 1,100 active; Am2.2-beta2AR cells, FAP surface receptor, flow cytometry; stronger effect = lower value; shares compounds with B2AR ag;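 active = surface receptor percent response at or below 58%, roughly 3 SD from nonfluorescent compounds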
B2AR FAP counter = counter-screen for beta-2AR agonists: fluorescence in Am2.2 cells | shares compounds with B2AR ag | FAP fluorogen flow cytometry, fluorescence counterscreen; stronger effect = lower value | calls only at 10 µM | 1,100 tested, under 10 active | AID 588765;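 active = percent response below a set limit in fluorescence channel 1 and below 50% in channel 8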
The depositor's hits bear a star; i = inactive; . = not tested or not shown. Most compounds without a hit are left out; they make up all but 0.97% or so of the library.

SMILES | NTR1 agonist | TLR9-MyD88 inh | TLR4-MyD88 BLA | A1 inh | NOD2-RIPK2 inh | B2AR ag | Beta2AR ag CP1 | B2AR FAP counter
O=C(OCC(=O)N1CCCC1)c1ccccc1C(=O)c1ccccc1 | 0 | 10 | . | -1 | -2 | 5 | 118 | i
CN(Cc1cccs1)C(=O)c1ccc(Cl)c(S(=O)(=O)N2CCCCCC2)c1 | 1 | -3 | . | 0 | 8 | -4 | . | .
CC(=O)Nc1ccc2c(c1)C(N1CC3CCC(CC3)C1)c1ccccc1-2 (stereo not given) | . | -6 | . | . | -13 | 43* | 97 | i
COc1ccc(CNCCC(c2ccc(F)cc2)c2ccc(OC)cc2)cc1 (stereo not given) | 7 | -12 | -1 | 0 | 9 | 35 | 88 | i
COC(=O)c1ccc(N2CCN(C)CC2)c(NC(=O)c2sc3ccccc3c2Cl)c1 | . | -8 | . | 0 | 5 | 71* | 82 | i
O=C(CSc1nnc(-c2ccncc2)n1Cc1ccco1)N1c2ccccc2Sc2ccc(Cl)cc21 | 6 | 6 | -6 | 0 | -5 | 85* | 6.7* | i
CC(O)c1c(OCc2ccccc2)ncnc1OCc1ccccc1 (stereo not given) | -1 | 6 | 6 | 2 | 17 | 98* | 112 | i
COc1cc(/C=C2/S/C(=N/S(=O)(=O)c3ccccc3)NC2=O)c([N+](=O)[O-])cc1OC | 3 | -4 | 5 | 0 | -7 | -4 | . | .
NS(=O)(=O)c1ccc(N2N=C(c3ccccc3)CC2c2ccccc2Br)cc1 (stereo not given) | 20 | -5 | . | . | 8 | 6 | . | .
O=C(NC1CCCCCC1)c1c2c(nc3ccccc13)CCN(Cc1ccccc1)C2 | -1 | 1 | -24 | -1 | 1 | 5 | . | .
CC1C/C(=N\NC(N)=S)c2cc(Cl)ccc2S1 (stereo not given) | 9 | . | . | 0 | -2 | 2 | 114 | i
O=C1CCC(=O)N1c1nc2nc(-c3ccccc3)cc(=O)n2[nH]1 | -1 | -10 | 6 | 0 | -4 | 43* | 120 | i
COc1ccc(-c2cc(-c3cc(OC)ccc3O)[nH]n2)cc1 | 4 | -5 | 14 | -1 | 3 | 10 | . | .
CC1(C)C2CCC1(CS(=O)(=O)N1CCN(c3ccccc3F)CC1)C(=O)C2 (stereo not given) | -1 | -6 | . | 0 | -4 | 72* | 112 | i
COc1ccc(Nc2cc(C(=O)NCCCN3CCN(C)CC3)c3ccccc3n2)cc1 | 0 | -1 | -6 | 0 | -4 | 47* | 86 | i
COc1ccc(OC)c(NC(=O)COc2ccc(Br)cc2)c1 | 2 | -6 | . | 0 | -6 | 68* | 105 | i
CCN(CCO)C(=O)c1ccc2nc(Cc3ccc(OC)cc3)oc2c1 | . | 5 | . | -3 | -11 | -7 | . | .
COc1ccc(-c2cc(C)no2)cc1S(=O)(=O)N1CC(=O)Nc2ccccc21 | 1 | -7 | . | -1 | 2 | 14 | . | .
Cn1c(SCC(=O)NCC2CCCO2)ncc(C(=O)Nc2ccc(Cl)cc2)c1=O (stereo not given) | 10 | -4 | . | -8 | -8 | 75* | 79 | i
COc1ccccc1NC(=O)COc1ccc(/C=N/NS(=O)(=O)c2ccc(C)cc2)cc1 | 1 | 8 | -3 | 1 | -8 | -1 | . | .
COc1cccc(-c2ccc(NC(=O)C3CCCN(Cc4ccccn4)C3)cc2)c1 (stereo not given) | . | -3 | . | . | -4 | . | 106 | i
O=C(NCCO)/C(=C/c1ccc(Br)cc1)NC(=O)c1cccs1 | 1 | -1 | 1 | 2 | 4 | -1 | . | .
COc1cccc(-c2ccc(NC(=O)C3CCCN(Cc4cnn(C(C)C)c4)C3)cc2)c1 (stereo not given) | 6 | -11 | . | 0 | 1 | 23 | 85 | i
CN(C)S(=O)(=O)c1ccc2c(c1)C(CC(=O)O)OC2=O (stereo not given) | 0 | 3 | 1 | 0 | 4 | 49* | 104 | i
